Each structure is given as a SMILES string. Among all 320,000 compounds or so, about 7,600 (2.4%) were called active. Roughly 3% stayed inconclusive and do not appear here. The full list was thinned out, with actives kept by preference. Values without a mark were called inactive. Calls follow the shape of the dose curve; as a rule, active = well fitted activation curve with a large enough effect; inconclusive = small, poorly fitted or top-dose-only effect; inactive = no such curve, though single readings can be large or run the other way.
Potency is read from the fitted curve at half-maximal effect.

The test can be described thus: qHTS Assay for NPC1 Promoter Activators. Also: nearly all actives have a fitted effect of over 60% in size.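 As to activation: reporter is driven by a mutant NPC1 promoter; % of control where 0% means no effect.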 To be noted: Huh7 NPC1 promoter luciferase reporter, 24 h; series mostly up to 9.22 µM; activation: at the top concentration. A digest of the protocol:
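Stable NPC1-promoter luciferase Huh7 line; cpd (DMSO) 24 h, 37 °C, 5% CO2; Amplite luciferase reagent 10 min RT; luminescence readout. qHTS format.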
Take `Cc1ccc(C(=O)NCC(c2cccs2)N(C)C)cc1S(=O)(=O)N1CCOCC1` (stereo not drawn): the “activation” value was 3.21%. The same measure, in the same setting: to `CCN(c1ccccc1)S(=O)(=O)c1cccc(C(=O)NCc2ccccc2CN2CCOCC2)c1` belongs -1.7%. For `S=C(NNC(=S)NC1CC2C=CC1C2)NC1CC2C=CC1C2` (stereo not drawn), the “activation” value is -3.31%. For the molecule `O=C(Nc1ccccc1)Nc1nc2ccccc2s1`, the Potency is 2.82 µM (active).

For the molecule `CN(C(=O)COc1ncnc2c1cnn2-c1ccccc1)C1CCCCC1`, the “activation” value is -0.359%. Still for that read-out and setting: to `CN(C)C(=O)c1ccc(NC(=O)COC(=O)c2cc3c(s2)CCCCC3)cc1` belongs -5.23%.

In the case of `Brc1ccc(CN2CC[C@H]3C=CCc4cccc(c43)C2)cc1`, the “activation” value was -2.1%. `O=C(NNC(=S)Nc1ccc(Br)cc1Cl)c1ccco1`: the Potency was 3.55 µM (active).

`CN1C(=O)c2ccc(NC(=O)C3CCCCC3)cc2C1=O`: the “activation” value was 6.75%. As to `CC(=O)Nc1cccc(-c2cnc3ccccc3n2)c1`, the Potency was 2.82 µM (active).

On to `COc1ccc(C)cc1NC(=O)CCCN1C(=O)NC(C)(C)C1=O`, for which the “activation” value is -6.41%.

For the molecule `Cc1cc(C)c(CN2CCN(C(=O)Cn3ccc(NC(=O)OCc4ccccc4)nc3=O)CC2)c(C)c1`, the “activation” value is -15%. For the molecule `Cc1ccc(NC(=O)CN(C)C(=O)c2cccc(S(=O)(=O)N3CCCC3)c2)cc1`, the “activation” value is -0.017%. Same read-out and setting: then `CC(C#N)(NC(=O)CN1CCN(S(=O)(=O)c2cc(C(F)(F)F)ccc2Cl)CC1)C1CC1` (stereo not drawn), with 4.2%. As to `COc1ccc(-c2nc3n(c2Br)CCC3)cc1`, the Potency is 2.82 µM (active).

Take `O=C(O)c1ccc(N/N=C/c2cn(-c3ccccc3)nc2-c2cccs2)cc1`: the Potency is 1.26 µM (active).

For `O=C(O)c1ccc2c(c1)C(=O)N(c1ccc(/C=C/C(=O)c3ccccc3)cc1)C2=O`, the “activation” value was 4.16%. The same measure, in the same setting: then `Cc1ccc(S(=O)(=O)N(C)C)cc1NC(=O)CN1c2cccc3cccc(c23)S1(=O)=O`, with -0.458%. Consider `CCOc1ccc(-n2c(SCC(N)=O)nnc2-c2ccco2)cc1`, for which the “activation” value was 1.18%. Take `COc1cccc(/C=C/C(=O)Nc2ccc3c(c2)OCCO3)c1`: the Potency is 2.51 µM (active). On to `Cc1ccc(Cl)cc1NC(=O)c1ccccn1`, for which the “activation” value is -2.16%. Still for that read-out and setting: then `CCCc1cc(-c2nc(-c3ccc(C)cc3)cs2)ccn1`, with 1.46%; and `Cc1ccc(/C=N/NC(=O)c2cc3ccccc3cc2O)o1`, with 19.5%; and `CCCNS(=O)(=O)c1ccc(CCC(=O)NCc2cccnc2)cc1`, with -2.07%. Regarding `Cc1ccc(F)cc1S(=O)(=O)Nc1cccc(C(=O)N2CCCC(C(N)=O)C2)c1` (stereo not drawn), the “activation” value is -1.37%. On the same count and under the same terms, then `CC(=O)c1ccc(NC(=O)c2cc(-c3cccs3)on2)cc1`, with 2.09%. For the molecule `COCCN(C(=O)CC1CCCCC1)c1c(N)n(CC(C)C)c(=O)[nH]c1=O`, the “activation” value is 2.93%. As for `CCCOc1ccc(C(=O)NCCc2ccccc2)cc1`, the Potency was 0.447 µM (active). Consider `Cc1nn(Cc2ccccc2)c(C)c1CNC(=O)c1ccc(F)c(S(=O)(=O)N2CCOCC2)c1`, for which the “activation” value was -9.84%. Still for that read-out and setting: then `COc1ccc(N2C(=O)/C(=C\c3ccco3)N=C2SCC(N)=O)cc1Cl`, with -3.08%. As for `O=C(Nc1ccccc1N1CCOCC1)c1ccncc1`, the “activation” value was 1.48%. The same measure, in the same setting: to `Cc1ccc(C(=O)Cn2cc([N+](=O)[O-])nc2C)cc1` belongs 0.0934%; to `Cc1nc(Cl)cc(N/N=C/c2ccccc2)n1`, 10.4%. In the case of `O=S(=O)(Nc1cc(Cl)ccc1N1CCOCC1)c1ccccc1Cl`, the “activation” value was 0.364%. On the same count and under the same terms, then `O=C(COC(=O)CNC(=O)C1CCCCC1)NCc1ccccc1`, with -6.72%; and `NS(=O)(=O)c1ccc(N2C(=O)C3C4CC(C(Br)C4Br)C3C2=O)cc1` (stereo not drawn), with -3.28%. Same read-out and setting: then `COc1cccc(C(=O)NCCSc2ccc(Br)cc2)c1`, with -7.75%; and `CC(C)(C)C(=O)CSc1ccc(S(=O)(=O)N2CCCC2)cn1`, with -4.16%.

Consider `Cc1ccc(C(=O)c2c(NC(=O)c3ccccc3)sc(C)c2C)cc1`, for which the “activation” value was 0.539%. For `O=C(Nc1ccc(C2CC2(Cl)Cl)cc1)c1cccc([N+](=O)[O-])c1` (stereo not drawn), the Potency is 2 µM (active). Turning to `CNS(=O)(=O)c1ccc(NC(=O)Nc2ccc3c(c2)OCO3)cc1`, the Potency was 2.51 µM (active). On the same count and under the same terms, then `O=C(c1cc(-c2cccs2)on1)N1CCCCC1`, with 1 µM (active). Take `N#C/C(=C(/O)COC(=O)COc1ccc(Cl)cc1)c1nc2ccccc2[nH]1`: the “activation” value was -1.83%. On the same count and under the same terms, to `COc1ccc(C2=NOC(COC(=O)c3ccc4ccccc4n3)C2)cc1` (stereo not drawn) belongs 1.95%. `Cc1ccc(S(=O)(=O)NCC(=O)Nc2ccc3c(c2)OCCO3)cc1`: the “activation” value was -5.21%.

Take `CC1(C)NC(=O)N(CC(=O)N2CCN(S(=O)(=O)c3ccccc3F)CC2)C1=O`: the “activation” value is -4.7%. The same measure, in the same setting: then `Cc1ccccc1-c1n[nH]c(=S)n1C`, with 0.769%; and `Cc1cc(CO)nn1-c1ccc([N+](=O)[O-])cc1`, with -0.734%. `CC(=O)c1cccc(NC(=O)C2COc3ccccc3O2)c1` (stereo not drawn): the “activation” value was 17.1%. With `O=C(Nc1ccccc1)c1ccc2c(c1)OCO2`, the Potency is 2.82 µM (active). On to `COc1ccc(NC(=O)C2COc3ccccc3O2)cc1` (stereo not drawn), for which the Potency is 2.82 µM (active). For the molecule `COc1ccc(S(=O)(=O)N2CCOCC2)cc1NC(=O)c1ccc(OCC(C)C)c(OC)c1`, the “activation” value is -2.86%. Same read-out and setting: then `O=C(CN(c1cc(C(F)(F)F)ccc1Cl)S(=O)(=O)c1ccccc1)NCc1cccnc1`, with -7.53%. Consider `COc1cc(/C=N/NC(=O)c2ccc(N3CCCC3=O)cc2)ccc1O`, for which the Potency was 2.51 µM (active). As for `CSCCC(NC(=O)c1ccccc1)C(=O)N1CCN(Cc2ccc(Cl)cc2)CC1` (stereo not drawn), the “activation” value was -5.73%. As to `N/C(=N\OC(=O)Cc1ccc([N+](=O)[O-])cc1)c1ccccn1`, the “activation” value was 21.7%. Still for that read-out and setting: then `O=C(NCc1ccncc1)c1cccc(NS(=O)(=O)c2ccc(F)c(F)c2)c1`, with -0.614%; and `CCN(CC(=O)Nc1ccc(OC)cc1)C(=O)c1ccc(Cl)c(S(=O)(=O)N2CCCC2)c1`, with -2%; and `N#Cc1ccccc1S(=O)(=O)N1CCN(Cc2c(O)ccc3ccccc23)CC1`, with -0.384%. Consider `CC(C)(C)NC(=O)CSC(=Nc1ccccc1F)NC#N`, for which the Potency is 3.98 µM (active).

With `CC1CCCCC1NC(=O)NC(=O)COC(=O)C1=NN(c2ccccc2)C(=O)CC1` (stereo not drawn), the “activation” value was -3.42%. Same read-out and setting: to `CC1CC1C(=O)OCC(=O)Nc1cccc(F)c1` (stereo not drawn) belongs -0.27%; to `O=C(CN1C(=O)CCS(=O)(=O)c2ccccc21)NCc1ccc(F)cc1`, 9.64%. The same measure, in the same setting: to `Nc1ncnc2c1c(I)cn2[C@@H]1C[C@H](N)[C@@H](O)[C@H]1O` belongs -21.1% [at 46.1 µM]; to `O=C(CN(C(=O)c1csnn1)c1ccc(Br)cc1)NC1CCCC1`, 1.31%; to `CC(NC(=O)Nc1ccc2c(c1)OCO2)c1ccncc1` (stereo not drawn), 0.67%. Still for that read-out and setting: to `Cc1ccc(S(=O)(=O)N(C)CC(=O)NCC(c2ccc(F)cc2)N2CCOCC2)cc1` (stereo not drawn) belongs -9.26%. `Cc1nc(-c2ccc([N+](=O)[O-])cc2)c(-c2ccccc2)o1`: the “activation” value is -1.23%.

Values taken from PubChem BioAssay AID485313 (National Center for Advancing Translational Sciences (NCATS), 2010).
